The values below come from PubChem BioAssay (NCI).

Each structure is given as a SMILES string. Where “and” joins values, the source holds several entries; their conditions need not be identical. Identical values can stand only once. The panel holds about 83,000 compounds, 20% with a hit somewhere; the sample as a whole holds those more often.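 Each cell line was grown in a 96-well plate and treated with one concentration of compound for 48 hours. Values below 10 were considered active.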 Calls of active or inactive are those of the source.

The subject of the assay is MDA-MB-468 breast. As to the kind of experiment: NCI-60 one-dose screen, 48 h (100 = growth as untreated, 0 = no growth, -100 = all killed). As to conditions: 10 µM unless noted.
On to `Cc1nc2cc(Nc3nc(Nc4ccc(F)cc4)nc(N4CCCC4)n3)ccc2n1Cc1ccccc1`, for which the growth is -63.3% (active). Under `Brc1ccc(-c2cnc3nonc3n2)cc1` stands 50.1% (inactive); under `COC(=O)C1(O)NC(=C(C#N)C#N)C(C#N)=C1C(=O)c1ccc(OC)c(OC)c1` (stereo not given), 110% (inactive). With `COc1ccc(-c2csc(NC(=O)CSc3nc(C)c(-c4ccccc4)n3Nc3ccccc3)n2)cc1`, the growth is 91.3% (inactive). `O=[N+]([O-])c1cccc(-c2nc3sccn3c2-c2ccnc(NCCCNS(=O)(=O)c3ccc(C(F)(F)F)cc3)n2)c1`: the growth was 22.8% (inactive). Regarding `COc1cc(OCc2cccc(-c3ccccc3)c2C)cc(OC)c1CN1CCCCC1C(=O)NCCOCCOCCN` (stereo not given), the growth is 30% (inactive). For the compound `CCCC#CCN(CC)CC`, the growth is 99.1% (inactive).

As to `CCC(=O)C1C(=O)c2ccccc2C1=O`, the growth is 115% (inactive). As for `CCOC(=O)c1sc2nc(-c3cccc(OC)c3)nc(N3CCOCC3)c2c1C`, the growth was 81.2% (inactive). The same measure for `COCCn1cc(-c2nc(-c3cc4cccnc4[nH]3)cs2)c2cc(OC)ccc21`: -24% (active); for `COc1cc(OC)c(/C=C/c2ccc3ccccc3[n+]2C)c(OC)c1`: -13.7% (active). Under `CCC[S@@](=O)c1ccc2nc(NC(=O)OC)[nH]c2c1` stands 68.5% (inactive); under `C=C(C)[C@@H]1CC[C@]2(C(=O)ON)CC[C@]3(C)[C@H](CC[C@@H]4[C@@]5(C)C/C(=C/c6ccc(Br)cc6)C(=O)C(C)(C)[C@@H]5CC[C@]43C)[C@@H]12`, 73.2% (inactive); under `COc1cc(-c2nn(-c3ccc(NC(=O)Nc4ccc(Cl)c(Cl)c4)cc3)cc2-c2ccncc2)ccc1Cl`, 30.4% (inactive). Take `C[C@@H](c1ccc2c(c1)[nH]c1ccc(Cl)cc12)c1nc2ccc(Cl)cc2[nH]1`: the growth is -37.4% (active). Consider `O=C1/C(=C/c2ccccc2)CN(C(=O)C(Cl)Cl)C/C1=C\c1ccccc1`, for which the growth is -32.8% (active).

On to `CCN(CC)Cc1cc(Nc2ccnc3ccc(OC)cc23)ccc1O`, for which the growth is -3.96% (active). In the case of `COc1ccc(S(=O)(=O)Nc2cc(/C=C\c3cc(OC)c(OC)c(OC)c3)ccc2OC)cc1`, the growth was 7.65% (active). For the compound `COc1ccc2c(c1)OC13Oc4cc(OC)ccc4C=C1CCCC3=C2`, the growth was 56.3% (inactive). As for `CNCCN(C)c1ccc(Nc2cc(NC3CC3)n3ncc(C#N)c3n2)cc1NC(C)=O`, the growth is -54.5% (active). For `O=C(N/N=C/c1ccc(Cl)cc1)c1ccc(NC(=O)c2ccccn2)cc1`, the growth was 78.2% (inactive). In the case of `ONc1nc(NO)c2[nH]cnc2n1`, the growth is 47.6% (inactive). With `O=C(CCn1c[n+](CC(=O)c2ccc(-c3ccccc3)cc2)c2ccccc21)Nc1cccc2cccnc12`, the growth is -31.2% (active). As for `COc1ccccc1NCc1cccn1Cc1ccc(F)cc1`, the growth was 82.6% (inactive). Turning to `COc1ccc(/C=C2\SC(=O)N(Cc3cc(=O)oc4ccc(OC)cc34)C2=O)cc1`, the growth is 46.6% (inactive). In the case of `CC(C)CC(NC(=O)C(CCCN=C(N)N)NC(=O)OCc1ccccc1)C(=O)NC(CNC(=O)/C=C/c1ccccc1)C(C)C` (stereo not given), the growth is 94.4% (inactive). Regarding `OCc1ccccn1`, the growth was 99.9% (inactive). Take `CCCCN1CCN(c2ccc3nc(-c4ccc5nc(-c6cc(OC)c(OC)c(OC)c6)[nH]c5c4)[nH]c3c2)CC1`: the growth is 45.7% (inactive). Under `c1ccc(NCc2ccc3c(c2)OCO3)cc1` stands 104% (inactive) and 97.7% (inactive); under `O=c1oc2ccc(-c3ccc(F)cc3F)cc2c(=O)n1-c1cccc(C(F)(F)F)c1`, -12.8% (active) and -5.33% (active); under `CCN(CC)CCCC(C)NCCCNc1cccc2cccnc12` (stereo not given), 90% (inactive). On to `CC(C)CNCC(O)COc1ccc(C(C)(C)c2ccc(OCC(O)CNCC(C)C)cc2)cc1` (stereo not given), for which the growth was 62.5% (inactive). In the case of `O=C(Nc1cccc(-n2cc(-c3ccncc3)c(-c3cc(O)cc(Cl)c3)n2)c1)c1cc(C(F)(F)F)cc(C(F)(F)F)c1`, the growth was 31.2% (inactive). The same measure for `O=C(CSc1nnc(-c2ccc3nc(-c4ccc(Cl)cc4)[nH]c3c2)o1)Nc1ccc(C(=O)/C=C/c2ccc(Cl)cc2)cc1`: 100% (inactive).

On to `CC(C)(C)n1cc(-c2ccnc(NCCCNS(=O)(=O)c3cccc(F)c3)c2)c(-c2cccc(O)c2)n1`, for which the growth was 25.9% (inactive). Regarding `Cc1c(O)cccc1O`, the growth was 117% (inactive). Regarding `COc1ccc(C(=O)CSc2nnc(-c3cc(-c4ccccc4)nc4ccccc34)o2)cc1`, the growth is 104% (inactive).

In the case of `C=C1C(=O)O[C@H]2[C@H]1CC/C(COC(=O)NCc1ccc(Cn3c(=O)sn(-c4ccc(OC)cc4)c3=O)cc1)=C\CC[C@@]1(C)O[C@@H]21`, the growth is 17.9% (inactive).

On to `O=C(CCCSc1nc(-c2ccccc2)cc(-c2ccc(Cl)cc2)n1)NO`, for which the growth is -43.9% (active). The same measure for `CCCCCCCCCCCCCCCCNCCC[C@@H](C)[C@H]1CC[C@H]2[C@@H]3[C@H](OCCCN)C[C@@H]4C[C@H](OCCCN)CC[C@]4(C)[C@H]3C[C@H](OCCCN)[C@]12C`: -55.2% (active).
